Shown are actives, neighbours in structure and some others; about 1.6% of the full set was active somewhere.
KCNQ2 pot: potentiators of rat KCNQ2 potassium channel | actives 0.54% (n = 310,000) | AID 2239 | B-score at 10 µM | CHO-K1 KCNQ2, FluxOR thallium flux fluorescence; active compounds read high;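 active = fluorescence ratio B-score at least 3 SD of library B-scores, with initial fluorescence B-score within 3 of them, cut at about 5.3 in these data; same plate scores as AID 2156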;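 also: B-score of peak minus minimum over baseline fluorescence ratio after K+ and Tl+ stimulus; positive B-score means potentiation of KCNQ2 with more thallium influx and brighter signal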
Target sequence (O88943 whole entry, looked up): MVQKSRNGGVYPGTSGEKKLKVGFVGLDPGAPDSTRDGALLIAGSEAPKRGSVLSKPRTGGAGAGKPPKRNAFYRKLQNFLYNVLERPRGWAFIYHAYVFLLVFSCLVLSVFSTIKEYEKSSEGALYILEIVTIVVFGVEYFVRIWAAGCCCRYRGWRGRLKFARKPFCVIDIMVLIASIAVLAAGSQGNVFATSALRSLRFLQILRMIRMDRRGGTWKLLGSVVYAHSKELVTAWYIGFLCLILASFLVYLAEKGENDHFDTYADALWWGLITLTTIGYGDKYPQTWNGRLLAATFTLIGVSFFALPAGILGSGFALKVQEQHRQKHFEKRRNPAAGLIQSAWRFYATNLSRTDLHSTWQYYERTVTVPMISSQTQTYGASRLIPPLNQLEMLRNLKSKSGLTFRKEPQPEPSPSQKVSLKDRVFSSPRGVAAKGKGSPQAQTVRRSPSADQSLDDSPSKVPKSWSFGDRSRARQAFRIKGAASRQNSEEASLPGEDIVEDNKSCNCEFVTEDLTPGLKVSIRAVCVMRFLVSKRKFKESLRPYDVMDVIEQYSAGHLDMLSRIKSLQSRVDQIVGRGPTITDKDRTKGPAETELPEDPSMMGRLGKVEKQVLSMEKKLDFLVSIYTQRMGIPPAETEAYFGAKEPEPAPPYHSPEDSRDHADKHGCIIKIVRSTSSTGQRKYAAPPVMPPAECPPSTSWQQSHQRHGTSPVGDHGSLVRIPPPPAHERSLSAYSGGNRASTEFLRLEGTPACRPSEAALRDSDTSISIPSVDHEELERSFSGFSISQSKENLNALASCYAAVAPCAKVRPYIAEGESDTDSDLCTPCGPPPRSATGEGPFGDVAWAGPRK
KCNQ2 inh: blocks the rat KCNQ2 potassium channel | O88943 | CHO-K1 KCNQ2, FluxOR thallium flux, 20 min; active compounds read low | B-score at 10 µM | actives 1.1% (n = 310,000) | AID 2156;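 active = fluorescence ratio B-score at most minus 3 library SDs, with starting brightness B-score within 2 library SDs, cut at about -5.5 in these data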
KCNQ2 block conf: confirmation of rat KCNQ2 potassium channel inhibitors | shares compounds with KCNQ2 inh | KCNQ2-expressing cells, thallium flux, inhibition; active compounds read low | activity change, negative = inhibition, % at 10 µM | actives 57% (n = 1,000);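 also: 0% = vehicle wells and values are ratio percent relative to vehicle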
KCNQ1 spec: KCNQ2 inhibitor that also affects human KCNQ1 channel; shares compounds with KCNQ2 inh; KCNQ1-expressing cells, FluxOR thallium flux fluorescence; active compounds read low; activity change, negative = inhibition, % at 10 µM; actives 15% (n = 1,000); AID 493026;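 active = activity change at least 3 SD of negative controls below their mean in both duplicate wells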;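 also: CHO cells stably transfected with KCNQ1 and depolarized by potassium stimulus; peak minus minimum fluorescence over baseline after thallium addition; 0% = vehicle negative control and -100% = blank without thallium stimulus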
CHO parental ctr: counter-screen for KCNQ2 inhibitors: effect in parental CHO cells. actives 14% (n = 1,000). thallium flux counter-screen; active compounds read low. shares compounds with KCNQ2 inh. AID 493029. activity change, % at 10 µM;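 also: 0% = vehicle negative controls with stimulus buffer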
KCNQ2 inh confirm: blocks rat KCNQ2 current in automated patch clamp | shares compounds with KCNQ2 inh | KCNQ2-expressing cells | calls only at 10 µM | actives 49% (n = 550) | AID 588531
* = called active by the depositor; i = inactive; / = no result shown; + = active, no number. Unless noted, no rule for the calls is given here.

SMILES	KCNQ2 pot	KCNQ2 inh	KCNQ2 block conf	KCNQ1 spec	CHO parental ctr	others
CC1=C(/C=C/C(C)=C/C=C/C(C)=C\C(=O)O)C(C)(C)CCC1	-7.71	-7.71*	/	/	/
O=C(Cc1ccccc1)NC1c2ccccc2-c2ccccc21	-6.75	-6.75*	i	i	i
CC(C)(C)c1csc(NC(=O)c2ccc(Cl)s2)n1	0.69	i	/	/	/
O=C(NCCc1ccc(Cl)cc1)c1ccc(Br)s1	0.77	i	/	/	/
O=C(CN1CCCc2ccccc21)NCCc1ccc(Cl)cc1	-10.5	-10.5*	-34.5%*	i	i	KCNQ2 inh confirm=+
CC(C)c1ccc(CNc2ncccn2)cc1	/	i	/	/	/
O=C(/C=C/c1ccccc1Br)c1ccc2c(c1)OCO2	-6.85	-6.85*	i	i	i
CCOc1cc(CNCCO)cc(Br)c1OCc1ccc(Cl)cc1	-8.06	-8.06*	i	i	i
COc1ccc(OCc2cc(C(=O)NCCN3CCCc4ccccc43)no2)c(Cl)c1	/	i	/	/	/
COc1cc(CC(=O)OCC(=O)N2C(C)CCCC2C)cc(OC)c1OC (stereo unspecified)	/	i	/	/	/
CCn1nccc1C(=O)Nc1ccc(C(=O)OC(C)C)cc1	1.8	i	/	/	/
COc1ccc(NC(=O)c2cc3ccc(O)cc3o/c2=N\O)cc1	/	i	/	/	/
CCN(C(=O)Cn1cnc2ccccc2c1=O)C1CCS(=O)(=O)C1 (stereo unspecified)	/	i	/	/	/
O=C(NCC1CCCO1)c1cc(-c2ccccc2)nc2ccc(Br)cc12 (stereo unspecified)	-7.4	-7.4*	/	/	/
COc1cccc(CNC(=O)Cn2ncc3c(=O)oc4ccccc4c32)c1	0.47	i	/	/	/
COc1ccc(/C=N/NC(=O)c2cccnc2)cc1O	-7.25	-7.25*	i	i	i
COc1ccc(C(=O)OC2CCN(c3ncc(C(F)(F)F)cc3Cl)CC2)cc1	-8.67	-8.67*	i	i	i
CC/C(O)=C1\C(=O)CC(c2ccccc2)CC1=NC(C)C (stereo unspecified)	/	i	/	/	/
O=[N+]([O-])c1ccc2nc(Cl)nc(-c3ccccc3)c2c1	/	i	/	/	/
COc1cc2c(cc1OC)CN(c1ccc(F)cc1[N+](=O)[O-])CC2	/	i	/	/	/
CC(=O)c1ccc(N2CCN(CN3C(=O)CC4(CCCC4)C3=O)CC2)c(F)c1	/	i	/	/	/
O=C1NC(=O)/C(=C\c2ccccc2OCc2ccccc2)S1	0.21	i	/	/	/
O=C(NC(=S)Nc1cccnc1)c1ccccc1	0.03	i	/	/	/
COc1ccc(S(=O)(=O)N2CCC(C(=O)N[C@@H](C)C(=O)NCc3ccncc3)CC2)cc1	0.55	i	/	/	/
CCCCN(C)CC(O)Cn1cc(/C=C/C(=O)c2cccs2)c2ccccc21 (stereo unspecified)	/	i	/	/	/
SMILES	KCNQ2 pot	KCNQ2 inh	KCNQ2 block conf	KCNQ1 spec	CHO parental ctr	others
Cc1ccc2c(c1)cc(CN(CCc1ccccc1)C(=O)N1CCOCC1)c1nnnn12	/	i	/	/	/
CC(C)(C)c1ccc(S(=O)(=O)NCCc2ccncc2)cc1	/	i	/	/	/
Cc1nc2ccc(S(=O)(=O)NCC(=O)N(C)Cc3ccccc3)cc2s1	1.21	i	/	/	/
Cc1ccc(-c2nn(-c3ccccc3)cc2CN(Cc2ccccc2)C(=O)c2ccco2)o1	-15.1	-15.1*	-47.0%*	-48.5%*	-49.5%*	KCNQ2 inh confirm=i
CC(C)=CC(=O)OCC(=O)NC1CCCc2ccccc21 (stereo unspecified)	-6.7	-6.7*	i	i	i
Cc1ccc(-c2ccc(/C=N/NC(=O)Cc3nnc(N)s3)o2)cc1Cl	/	i	/	/	/
CCC(OC(=O)CN1C(=O)C(=O)c2ccccc21)C(=O)Nc1ccccc1OC (stereo unspecified)	/	i	/	/	/
CCCCCCCOC1(c2ccccc2)OC(=O)c2ccccc21 (stereo unspecified)	-8.49	-8.49*	-21.5%*	i	i	KCNQ2 inh confirm=i
Cc1ccc(-c2nc3ccccc3[nH]2)cc1NC(=O)c1sc2cc(Cl)ccc2c1Cl	0.01	i	/	/	/
COc1cccc(C(=O)NN=C2CCCC2)c1	/	i	/	/	/
COc1cccc(-c2nn(-c3ccccc3)cc2/C=C(/NC(=O)c2ccccc2)C(=O)O)c1	1.2	i	/	/	/
COc1cccc(CNCc2ccc(OC)c3ccccc23)c1OC	2.11	i	/	/	/
CCCN(CCC)CCNC(=O)c1cc2c(-c3ccc(Cl)cc3)nn(C)c2s1	-7.3	-7.3*	-34.0%*	i	i	KCNQ2 inh confirm=i
COC(=O)c1c(-c2c(Cl)cccc2Cl)noc1NC(=O)NN1CCOCC1	/	i	/	/	/
O=C(/C=C/c1cccc(C(F)(F)F)c1)Nc1cccc(C(F)(F)F)c1	-8.24	-8.24*	i	i	i
CCCCn1c(N)c(N(CC(C)C)C(=O)c2ccc(Br)s2)c(=O)[nH]c1=O	/	i	/	/	/
CCN(CC(=O)Nc1ccccc1C(F)(F)F)C(=O)c1cc(-c2cccs2)nn1-c1ccccc1	/	i	/	/	/
COc1cccc(NC(=O)CN(C)C(=O)c2cccc(S(=O)(=O)N3CCN(c4ccccc4)CC3)c2)c1	0.05	i	/	/	/
COc1ccc(CCNC(=S)NNC(=O)c2c(Br)c(C)nn2C)cc1OC	1.21	i	/	/	/
CN(C)S(=O)(=O)n1cc(/C=C(\NC(=O)c2ccccc2F)C(=O)NCCCn2ccnc2)c2ccccc21	/	i	/	/	/
CCN(CC)CCCNC(=O)c1oc2ccc(S(=O)(=O)N3CC(C)CC(C)C3)cc2c1C (stereo unspecified)	/	i	/	/	/
O=C(NCc1cccnc1)C1CCC(CNS(=O)(=O)c2cccc3nsnc23)CC1 (stereo unspecified)	0.69	i	/	/	/
CCN(CCCn1c(SCC#N)nc2ccccc2c1=O)c1ccccc1	-8.75	-8.75*	i	i	i
CC(=O)Nc1ccc(NC(=O)C(C)Oc2ccc(Cl)cc2Cl)cc1 (stereo unspecified)	0.1	i	/	/	/
Cc1cc2ccccn2c1C(=O)c1ccncc1	1.33	i	/	/	/
SMILES	KCNQ2 pot	KCNQ2 inh	KCNQ2 block conf	KCNQ1 spec	CHO parental ctr	others
Cc1cc(OCC(=O)NCCc2c[nH]c3ccccc23)c2c(C)cc(=O)oc2c1	1.18	i	/	/	/
O=C1c2ccccc2C(O)(c2ccccc2)N1CCc1ccccc1 (stereo unspecified)	-8.44	-8.44*	-24.0%*	i	i	KCNQ2 inh confirm=+
COc1ccccc1CNC(=O)CSC1=NCCS1	-6.79	-6.79*	i	i	i
CCOC(=O)/C(C(=O)Nc1ccc(Br)cc1)=C1/NC(C)(C)Cc2ccccc21	/	i	/	/	/
CCOC(CCn1c(SCc2cccc([N+](=O)[O-])c2)nc2ccccc2c1=O)OCC	-7.29	-7.29*	i	i	i
COc1ccc(/C=C2\C(=O)ON=C2c2ccccc2)cc1	/	i	/	/	/
CCC1(CC)C(=O)C2=C3C1[C@H](C(=O)OC)C=C(C(=O)OC)C[C@H]3n1c(=O)n(C)c(=O)n1[C@H]2C (stereo partly specified)	0.19	i	/	/	/
O=C(CSc1nnc(-c2cccs2)n1Cc1ccccc1)NCc1ccc2c(c1)OCO2	/	i	/	/	/
COc1ccc(CC(=O)Nc2nc(C)cs2)cc1	/	i	/	/	/

Bioassay records from PubChem.
